# Activity calls are given as the source filed them.
# What was measured:
# [1] = target: Albumin (Bos taurus) (UniProt P02769); experiment: compounds binding labelled BSA control protein – biochemical, small-molecule microarray, Alexa647 label, 635/667 nm fluorescence, artefact control for SMM control protein annotation, profiling panel (AID 1118); conditions: BSA-A647 binding, fluorescence 635 nm, higher = more signal;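 further: score merges 667 nm emission intensity and signal-to-noise per printed compound spot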
# Chain of Albumin (Bos taurus) (P02769 whole entry, looked up): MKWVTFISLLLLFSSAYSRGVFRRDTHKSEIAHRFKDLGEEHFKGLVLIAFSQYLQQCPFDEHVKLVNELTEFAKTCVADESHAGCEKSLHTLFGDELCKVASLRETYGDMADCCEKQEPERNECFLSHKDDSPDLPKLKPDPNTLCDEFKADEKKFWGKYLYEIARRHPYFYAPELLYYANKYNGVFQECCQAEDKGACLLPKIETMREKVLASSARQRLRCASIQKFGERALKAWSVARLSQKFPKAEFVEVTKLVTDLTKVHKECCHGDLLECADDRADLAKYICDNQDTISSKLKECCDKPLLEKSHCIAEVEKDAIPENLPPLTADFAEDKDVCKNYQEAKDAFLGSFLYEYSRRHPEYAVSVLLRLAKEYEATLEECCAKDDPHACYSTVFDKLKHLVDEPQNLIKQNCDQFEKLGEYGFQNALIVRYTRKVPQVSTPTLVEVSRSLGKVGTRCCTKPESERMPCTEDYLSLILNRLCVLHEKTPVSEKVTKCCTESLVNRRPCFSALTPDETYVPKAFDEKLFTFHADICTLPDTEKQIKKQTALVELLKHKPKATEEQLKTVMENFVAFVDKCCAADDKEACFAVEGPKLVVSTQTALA
# [2] = probe aXIP binding to arrayed compounds – biochemical, NeuroSMM set, 635/667 nm fluorescence, primary screen (AID 1119); conditions: small-molecule microarray, higher = more signal, called active from +8 up or from −8 down;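 further: probe is the protein aXip251-270 applied at 1 µg/mL to compound-printed slides; binding of probe to printed compounds measured as 667 nm fluorescence plus signal to noise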
# [3] = probe aNOTCH3 binding on compound microarray – biochemical, small-molecule microarray, 635/667 nm fluorescence, primary screen (AID 1120); conditions: higher = more signal;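 further: probe is a biotin-tagged antibody raised against NOTCH3 rather than NOTCH3 protein; score merges spot fluorescence near 667 nm with spot signal to noise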
# [4] = probe aNOTCH2 binding on compound microarray – biochemical, small-molecule microarray, 635/667 nm fluorescence, primary screen (AID 1121); conditions: higher = more signal;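 further: score merges feature fluorescence read at 667 nm with its signal to noise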
# [5] = target: Carbonic anhydrase 2 (Homo sapiens) (UniProt P00918); experiment: compounds binding carbonic anhydrase 2 – biochemical, small-molecule microarray, Alexa647-labelled CAII, profiling panel (AID 1122); conditions: CAII-A647 binding fluorescence, higher = more signal
# [6] = COS7 lysate on small-molecule microarray, probe aHis, 635 nm (AID 1123); conditions: COS7 cell lysate, fluorescence, higher = more signal;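 further: z-score combines 667nm fluorescence intensity with signal-to-noise per printed compound spot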
# [7] = probe aLAP1 signal on lysate-treated microarray – cell lysate, small-molecule microarray, COS7 lysate, primary screen (AID 1124); conditions: probe aLAP1, fluorescence, higher = more signal;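 further: lysate comes from COS7 cells expressing LAP1 and is applied at 0.3 µg/mL; score merges spot fluorescence near 667 nm with signal-to-noise over triplicate slides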
# [8] = system: Sam68 (KHDRBS1); experiment: compounds binding KHDRBS1 protein – biochemical, small-molecule microarray, 635 nm fluorescence, primary screen (AID 1125); conditions: higher = more signal;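 further: score merges 667 nm channel intensity with signal to noise over triplicate slides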
# [9] = system: Chordin-like protein 2 (CHRDL2); experiment: compounds binding chordin-like 2 – biochemical, small-molecule microarray, 635 nm fluorescence, primary screen (AID 1126); conditions: fluorescence 635 nm, higher = more signal;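 further: printed compound slides probed with Chrdl2 protein at 4 µg/mL for 1 h at 4 C; score merges 667 nm emission intensity with signal to noise over three replicate slides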
# [10] = target: Concanavalin-A (Canavalia ensiformis) (UniProt P02866); experiment: compounds binding concanavalin A lectin – biochemical, small-molecule microarray, Alexa647 label, 635 nm, artefact control for SMM control protein annotation, primary screen (AID 1127); conditions: ConA-A647 binding fluorescence, higher = more signal;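 further: z combines 667 nm emission intensity with signal-to-noise across three replicate slides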
# Chain of Concanavalin-A (Canavalia ensiformis) (P02866 whole entry, looked up): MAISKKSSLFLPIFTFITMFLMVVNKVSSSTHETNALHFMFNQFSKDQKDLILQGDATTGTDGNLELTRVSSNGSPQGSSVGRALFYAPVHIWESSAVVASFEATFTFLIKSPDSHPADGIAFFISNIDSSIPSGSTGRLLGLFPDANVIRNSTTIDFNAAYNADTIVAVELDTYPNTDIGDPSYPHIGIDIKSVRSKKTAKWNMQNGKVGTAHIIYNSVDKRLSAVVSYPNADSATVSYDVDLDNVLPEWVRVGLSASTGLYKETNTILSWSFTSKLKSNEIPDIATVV
# [11] = compounds binding Alexa647 anti-His antibody – biochemical, small-molecule microarray, 635 nm fluorescence, artefact control for SMM control protein annotation, primary screen (AID 1128); conditions: higher = more signal;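 further: score merges feature fluorescence with signal-to-noise for each printed compound spot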
# [12] = system: Human papillomavirus type 1a E7 protein (residues 1-88); experiment: HPV1a E7 small-molecule binders, primary screen, biochemical, small-molecule microarray, residues 1-88, 635 nm (AID 1129); conditions: small-molecule microarray binding, fluorescence 635 nm; higher = more signal
# [13] = target: Focal adhesion kinase 1 (Homo sapiens) (UniProt Q05397); experiment: PTK2 protein binding on printed compound slides – biochemical, small-molecule microarray, 635/667 nm fluorescence, BSA, DTT, primary screen (AID 1130); conditions: 635 nm fluorescence, higher = more signal;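 further: composite of spot emission at 667 nm and signal to noise over triplicate slides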
# Chain of Focal adhesion kinase 1 (Homo sapiens) (Q05397 whole entry, looked up): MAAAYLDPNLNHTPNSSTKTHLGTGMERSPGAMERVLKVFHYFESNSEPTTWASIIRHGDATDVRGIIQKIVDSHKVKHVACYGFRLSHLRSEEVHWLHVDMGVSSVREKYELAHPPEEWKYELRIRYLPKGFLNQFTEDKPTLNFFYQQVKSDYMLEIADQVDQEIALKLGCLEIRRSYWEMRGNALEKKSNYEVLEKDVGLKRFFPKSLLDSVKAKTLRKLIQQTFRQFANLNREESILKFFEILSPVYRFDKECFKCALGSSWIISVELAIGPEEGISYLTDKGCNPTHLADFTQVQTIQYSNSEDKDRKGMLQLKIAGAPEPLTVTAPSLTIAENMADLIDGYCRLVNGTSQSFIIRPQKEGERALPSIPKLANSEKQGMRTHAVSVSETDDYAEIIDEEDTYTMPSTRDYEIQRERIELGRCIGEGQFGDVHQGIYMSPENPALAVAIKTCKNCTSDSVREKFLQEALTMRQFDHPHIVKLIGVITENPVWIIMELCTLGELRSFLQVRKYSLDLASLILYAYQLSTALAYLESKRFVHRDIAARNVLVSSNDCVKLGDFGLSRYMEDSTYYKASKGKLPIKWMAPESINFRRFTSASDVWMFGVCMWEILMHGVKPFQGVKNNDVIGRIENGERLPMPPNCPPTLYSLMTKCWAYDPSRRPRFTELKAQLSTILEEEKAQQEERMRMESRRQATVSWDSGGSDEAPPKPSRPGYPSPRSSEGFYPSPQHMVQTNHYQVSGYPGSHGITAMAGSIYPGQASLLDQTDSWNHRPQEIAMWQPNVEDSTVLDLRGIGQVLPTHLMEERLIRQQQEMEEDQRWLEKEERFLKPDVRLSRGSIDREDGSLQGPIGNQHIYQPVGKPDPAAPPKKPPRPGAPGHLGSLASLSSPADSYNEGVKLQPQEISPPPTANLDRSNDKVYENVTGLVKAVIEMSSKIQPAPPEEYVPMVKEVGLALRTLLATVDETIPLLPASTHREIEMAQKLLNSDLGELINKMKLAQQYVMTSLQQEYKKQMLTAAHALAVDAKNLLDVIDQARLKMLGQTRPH
# [14] = system: Fibrinogen (Alexa647-labelled); experiment: Alexa647-fibrinogen binding to printed small molecules – biochemical, small-molecule microarray, 635/667 nm fluorescence, artefact control for SMM control-protein annotation, profiling panel (AID 1131); conditions: fibrinogen-A647 binding fluorescence, higher = more signal;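 further: z-score merges 667 nm fluorescence with per-spot signal-to-noise over triplicate slides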
# [15] = target: Follistatin (Homo sapiens) (UniProt P19883); experiment: FST protein binding to printed compounds – biochemical, small-molecule microarray, 635/667 nm fluorescence, primary screen (AID 1132); conditions: 635 nm fluorescence, higher = more signal
# Chain of Follistatin (Homo sapiens) (P19883 whole entry, looked up): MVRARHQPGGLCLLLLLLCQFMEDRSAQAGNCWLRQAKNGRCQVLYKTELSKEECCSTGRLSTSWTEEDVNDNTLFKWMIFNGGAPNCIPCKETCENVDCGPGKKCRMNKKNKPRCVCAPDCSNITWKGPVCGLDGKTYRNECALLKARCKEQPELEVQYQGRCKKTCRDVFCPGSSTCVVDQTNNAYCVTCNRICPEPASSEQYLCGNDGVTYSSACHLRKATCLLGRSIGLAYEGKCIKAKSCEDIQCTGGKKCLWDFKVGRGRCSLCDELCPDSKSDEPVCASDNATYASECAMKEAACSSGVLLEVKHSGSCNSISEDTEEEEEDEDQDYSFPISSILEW
# [16] = target: Fibroblast growth factor 2 (Homo sapiens) (UniProt P09038); experiment: basic fibroblast growth factor binding to printed compounds – biochemical, small-molecule microarray, 635/667 nm fluorescence, primary screen (AID 1133); conditions: FGF2, fluorescence 635/667, higher = more signal
# Chain of Fibroblast growth factor 2 (Homo sapiens) (P09038 whole entry, looked up): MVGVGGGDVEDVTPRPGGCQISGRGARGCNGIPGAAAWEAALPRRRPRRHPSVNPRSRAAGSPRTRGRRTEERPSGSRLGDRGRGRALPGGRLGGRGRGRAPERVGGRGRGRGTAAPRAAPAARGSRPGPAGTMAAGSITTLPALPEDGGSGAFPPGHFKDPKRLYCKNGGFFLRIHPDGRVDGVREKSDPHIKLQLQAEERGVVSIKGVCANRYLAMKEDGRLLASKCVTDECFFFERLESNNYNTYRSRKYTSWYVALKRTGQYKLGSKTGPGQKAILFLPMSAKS
# [17] = JC-1 mitochondrial potential readout, lung cancer cells – cell-based, A549, JC-1 fluorescence, basal, 24 h, 100 nL, profiling panel (AID 1138); conditions: higher = more signal;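 further: A549 lung adenocarcinoma cells under basal conditions with no added stimulus; test concentration not given here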
# [18] = system: Lefty1; experiment: Lefty1 protein binding to printed compounds – biochemical, small-molecule microarray, 635/667 nm fluorescence, primary screen (AID 1139); conditions: fluorescence 635/667, higher = more signal
# [19] = system: wheat germ agglutinin (Triticum aestivum), Alexa647-labelled; experiment: Alexa647-WGA lectin binding to printed small molecules – biochemical, small-molecule microarray, 635/667 nm fluorescence, artefact control for SMM control-protein annotation, profiling panel (AID 1140); conditions: WGA-A647 binding, 635 nm fluorescence, higher = more signal;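 further: score merges 667 nm feature emission with signal to noise over triplicate slides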
# [20] = target: Luciferin 4-monooxygenase (Photinus pyralis) (UniProt P08659); experiment: inhibition of purified Photinus pyralis luciferase – biochemical, luminescence, purified enzyme, 2006 set, primary screen (AID 1141); conditions: purified firefly luciferase, SteadyGlo luminescence, 30 min; higher = more signal, called active from +8 up or from −8 down;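 further: cell-free assay with purified firefly luciferase at 100 ng per well in PBS; test concentration not given here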
# Chain of Luciferin 4-monooxygenase (Photinus pyralis) (P08659 whole entry, looked up): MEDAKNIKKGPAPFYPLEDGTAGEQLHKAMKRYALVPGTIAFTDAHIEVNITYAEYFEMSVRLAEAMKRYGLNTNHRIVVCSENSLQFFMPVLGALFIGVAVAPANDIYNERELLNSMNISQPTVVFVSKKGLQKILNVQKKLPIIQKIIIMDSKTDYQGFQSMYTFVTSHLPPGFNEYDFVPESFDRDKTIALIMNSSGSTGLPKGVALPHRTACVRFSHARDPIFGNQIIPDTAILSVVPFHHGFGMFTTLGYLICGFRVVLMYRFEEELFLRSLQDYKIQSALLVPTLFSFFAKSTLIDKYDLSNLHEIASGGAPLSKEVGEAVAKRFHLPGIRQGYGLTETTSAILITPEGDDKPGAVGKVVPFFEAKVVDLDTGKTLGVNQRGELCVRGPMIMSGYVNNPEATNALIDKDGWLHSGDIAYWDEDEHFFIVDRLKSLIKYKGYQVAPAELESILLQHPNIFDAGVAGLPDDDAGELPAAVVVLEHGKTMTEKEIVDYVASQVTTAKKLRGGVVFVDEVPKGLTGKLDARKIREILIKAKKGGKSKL
SMILES,composite z-score [1],composite Z-score [2],composite z-score [3],composite z-score [4],composite z-score [5],composite z-score [6],composite z-score [7],composite z-score [8],composite z-score [9],composite z-score [10],composite z-score [11],composite z-score [12],composite z-score [13],composite z-score [14],composite z-score [15],composite z-score [16],z-score [17],composite z-score [18],composite z-score [19],z-score [20]
O=C1C2C=CC(C(O)c3c(F)cccc3Cl)N(Nc3ccccc3)C2C(=O)N1c1ccccc1 (stereo not given),0.876,0.229 (inactive),0.418,0.014,0.382,2.81,0.045,1.31,-0.3,1.14,0.397,1.26,0.471,1.03,1.24,-0.0407,0.555,0.464,0.816,0.429 (inactive)
C=CCOC(=O)[C@@H]1[C@H]2C(=O)O[C@H](c3ccccc3)[C@H](c3ccccc3)N2[C@H](c2ccc(OCCOC(=O)[C@@H]3C[C@@H]4C(=O)N[C@@H](Cc5ccccc5)C(=O)N4[C@@H]3c3ccc(O)cc3)cc2)[C@@]12C(=O)Nc1ccc(I)cc12,-0.47,0.364 (inactive),0.251,-0.0984,0.299,1.28,0.0186,1,0.918,1.18,1.11,0.947,0.375,0.799,1.41,1.61,-1.53,1.41,0.844,0.304 (inactive)
O=C1OCCC=C[C@H]2OC34C=CCN(CCN5CCOCC5)C(=O)[C@H]3N(CCCCCCO)C(=O)[C@@H]4C12 (stereo not given in full),-0.274,1 (inactive),-0.274,-0.167,0.844,0.1,0.133,-0.614,-0.592,0.0309,0.626,-0.525,0.604,-1,-0.061,-0.486,0.884,0.0839,-0.255,-0.892 (inactive)
CCCCC=C[C@@H](NC(=O)Oc1cccc(C(F)(F)F)c1)c1ccccc1,1.02,0.505 (inactive),0.888,0.39,0.755,0.183,-0.403,1.27,-0.0519,1.13,0.291,1.21,0.0053,1.01,0.572,1.63,-1.68,-0.0322,1.15,1.52 (inactive)
COCCCNC(=O)[C@@]1(Cc2ccccc2N=[N+]=[N-])N=C(c2ccc(OCCCO)cc2)O[C@H]1c1ccccc1N=[N+]=[N-],0.964,0.328 (inactive),0.386,0.149,0.58,2.76,0.889,1.29,-0.0927,1.1,1.73,1.22,0.912,0.849,1.25,0.836,0.332,-0.0542,1.02,-3.37 (inactive)
C=CCOC(=O)[C@@H]1[C@H]2C(=O)O[C@H](c3ccccc3)[C@H](c3ccccc3)N2[C@H](c2ccc(OCCOC(=O)[C@@H]3C[C@@H]4C(=O)N[C@@H](CCCCN(C)C)C(=O)N4[C@@H]3c3ccc(O)cc3)cc2)[C@@]12C(=O)Nc1ccc(I)cc12,0.848,0.412 (inactive),0.0738,-0.177,0.275,1.83,-0.157,1.29,1.15,1.16,1.13,0.799,0.338,0.177,1.2,1.34,-1.78,0.844,0.542,-2.62 (inactive)
CCOC(=O)[C@H]1C/C=C/C[C@H](C(=O)OCC)C(=O)O[C@H]2[C@@H](OC)O[C@H](CO)[C@@H](OC(=O)Nc3ccc(C#N)cc3)[C@@H]2OC1=O,0.842,0.941 (inactive),-0.307,-0.159,0.607,0.823,0.603,0.171,-0.619,-0.175,0.514,0.45,0.499,-0.274,0.336,0.121,-1.92,0.519,0.852,0.215 (inactive)
C=C(C)C1C(=C)CN([C@H](CO)c2ccccc2)C1=O (stereo not given in full),0.16,1.66 (inactive),-0.0967,-0.133,-0.0056,-0.583,-0.133,-0.245,0.117,-0.844,0.0639,-0.534,-0.521,-0.0803,0.189,-0.158,-0.647,0.587,-0.187,1.01 (inactive)
Cc1ccc(C(C)CC(O)C2C=CC3C(=O)N(c4ccccc4)C(=O)C3N2Nc2ccc([N+](=O)[O-])cc2)o1 (stereo not given),0.861,-0.608 (inactive),0.222,0.0129,0.788,1.96,0.67,1.32,0.595,0.977,0.484,1.23,0.772,0.904,1.06,0.232,-0.828,-0.0023,0.646,1.45 (inactive)
O=C(NCc1ccccc1)[C@@]1(Cc2ccccc2)N=C(c2ccc(OCCCO)cc2)O[C@H]1c1ccccc1,0.974,0.1 (inactive),0.261,0.349,0.617,2.41,1.4,1.31,-1.46,1.15,1.47,1.22,0.45,0.866,0.368,-0.352,0.164,-0.872,1.05,0.712 (inactive)
CC(C)C[C@@H]1NC(=O)[C@@H]2C[C@H](C(=O)NCCCCCN)[C@H](c3cccc(OCCO)c3)N2C1=O,1.02,0.425 (inactive),0.0992,-0.17,0.813,1.03,1.16,0.839,0.0186,1.2,1.19,1.04,1.13,0.93,0.555,0.591,1.18,0.288,1.13,-1.21 (inactive)
